High-throughput results from PubChem.
Only some compounds are listed: those with a hit (about 4.3% of all), similar ones and a draw of the others.
dFosB act-1: enhances mouse delta FosB homodimer DNA binding; purified delta FosB, TAMRA-CDK5 oligo fluorescence polarization; percent of positive-control signal above neutral wells; activation, % at 25 µM; P13346; AID 493131; 340,000 tested, 0.99% active;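 active = mean activation above about 17%, with every replicate also reaching it, limit read from the data, passing the limit was not always enough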
Target sequence (P13346 whole entry, looked up): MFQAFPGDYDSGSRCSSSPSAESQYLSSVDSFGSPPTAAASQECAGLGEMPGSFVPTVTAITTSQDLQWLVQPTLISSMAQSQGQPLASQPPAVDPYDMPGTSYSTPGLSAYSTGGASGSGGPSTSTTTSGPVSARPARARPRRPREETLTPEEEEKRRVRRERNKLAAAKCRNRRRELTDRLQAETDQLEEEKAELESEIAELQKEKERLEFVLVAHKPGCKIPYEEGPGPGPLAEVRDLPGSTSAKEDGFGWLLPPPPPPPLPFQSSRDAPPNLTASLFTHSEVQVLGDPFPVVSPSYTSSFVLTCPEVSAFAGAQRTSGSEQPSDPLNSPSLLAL
GRIN3A LBD mod: modulators (binders) of human NR3A ligand-binding domain; 340,000 tested, 2.5% active; AID 1259313; Tm shift relative to glycine control, % at 25 µM; NR3A LBD differential scanning fluorimetry, Tm shift; 0% = protein alone, 100% = glycine-bound protein;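 active = melting temperature shift of at least 10% of the positive control shift, at one fixed dose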
UBC13 polyUb: inhibitors of human UBC13 polyubiquitin chain formation. 330,000 tested, 0.47% active. inhibition, % at 20 µM. P61088. TR-FRET; in the data active = inhibition above about 45%, passing the limit was not always enough
Target sequence (P61088 whole entry, looked up): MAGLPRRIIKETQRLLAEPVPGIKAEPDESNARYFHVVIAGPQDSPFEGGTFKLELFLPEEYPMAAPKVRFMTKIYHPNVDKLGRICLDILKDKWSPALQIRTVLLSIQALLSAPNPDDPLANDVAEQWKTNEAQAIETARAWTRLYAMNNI
CR mimetic SO: lowers age-related superoxide in aged yeast cells. S. cerevisiae aged cells, superoxide DHE fluorescence; active compounds read low. superoxide response (% of plate mean), % at 10 µM. 330,000 tested, 0.18% active;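 active = superoxide response under a set limit, about three screen SD below normal, cut at about 65% in these data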;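 note: yeast aged for seven days with compound at 30 °C before DHE staining; 100% = average MFI of all compound-treated wells on the plate with controls excluded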
NALP1 inh: NALP1 inhibition; S. cerevisiae NALP1/ASC/caspase-1 growth, X-gal OD620, 72 h; inhibition, % at 10 µM; 280,000 tested, 0.61% active; AID 2071; in the data active = inhibition mostly above about 24%, no sharp cut-off; inactive = mostly below about 32%
dFosB act-2: delta FosB (mouse) homodimer activation. 2,400 tested, under 10 active. purified delta FosB, TAMRA-CDK5 oligo fluorescence polarization; normalised: neutral wells 0, positive control 100. shares compounds with dFosB act-1. activation, % at 24.9 µM;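 active = highest replicate activation at or above 34% and every replicate reaching that threshold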;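 note: higher polarization means more probe DNA bound by delta FosB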
Starred values were filed as active, the others as inactive.

What do the screens show for `C=C(C)C1CC=C(C)/C(=N/NC(=O)c2cccs2)C1` (configuration not stated)?
dFosB act-1: -4.9; GRIN3A LBD mod: 0.4; UBC13 polyUb: 1.0; CR mimetic SO: 113.1; NALP1 inh: 32.2

Results for COc1ccc(C(=O)N2C(=O)c3ccc(N)cc3C2=O)cc1 ?
dFosB act-1: 49.5*; GRIN3A LBD mod: 0.0; UBC13 polyUb: 4.4; CR mimetic SO: 94.0; NALP1 inh: 7.9; dFosB act-2: 3.9

How did O=C(CSc1nc2ncc(Cl)cc2[nH]1)c1c[nH]c2ccccc12 do in these assays?
dFosB act-1: 21.5*; GRIN3A LBD mod: 6.3; UBC13 polyUb: -18.2; CR mimetic SO: 103.8; NALP1 inh: 12.7; dFosB act-2: -4.0

Results for CCc1ccc(NC(=O)C2CCCN(S(=O)(=O)c3ccc4[nH]c(=O)ccc4c3)C2)cc1 (configuration not stated) ?
dFosB act-1: 29.3*; GRIN3A LBD mod: -0.1; UBC13 polyUb: -12.0; CR mimetic SO: 127.1; NALP1 inh: 16.4; dFosB act-2: -0.9

Results for O=C1COc2ccc(S(=O)(=O)N3CCC(C(=O)NCc4ccccc4)CC3)cc2N1 ?
dFosB act-1: -5.8; GRIN3A LBD mod: -1.2; UBC13 polyUb: -11.7; CR mimetic SO: 86.2; NALP1 inh: 13.9

What do the screens show for `NS(=O)(=O)c1ccc(C(=O)Nc2ccc(-c3nc4cccnc4s3)cc2)cc1`?
dFosB act-1: 42.9*; GRIN3A LBD mod: 30.4*; UBC13 polyUb: 8.7; CR mimetic SO: 105.5; dFosB act-2: 5.6

Results for O=C(N/N=C/c1ccccn1)c1cc(-c2ccc3ccccc3c2)n[nH]1 ?
dFosB act-1: 18.9*; GRIN3A LBD mod: 1.5; UBC13 polyUb: 16.5; CR mimetic SO: 96.4; NALP1 inh: 14.1; dFosB act-2: 3.1

What do the screens show for `COc1ccccc1-n1nc(C(=O)Nc2ccc3c(c2)OCO3)c2ccccc2c1=O`?
dFosB act-1: 24.4*; GRIN3A LBD mod: -1.4; UBC13 polyUb: -9.4; CR mimetic SO: 86.0; NALP1 inh: -13.6; dFosB act-2: 1.5

Results for Cc1ccc(NC(=O)CCN2CC(C)OC(C)C2)cc1 (configuration not stated) ?
dFosB act-1: -15.5; GRIN3A LBD mod: 2.0; UBC13 polyUb: 3.6; CR mimetic SO: 99.2; NALP1 inh: 8.3

What do the screens show for `Cc1cc(C(F)(F)F)c(C#N)c(SCC(=O)Nc2nc3cc(Br)ccc3s2)n1`?
dFosB act-1: 37.5*; GRIN3A LBD mod: 29.9*; UBC13 polyUb: -5.0; CR mimetic SO: 100.5; NALP1 inh: 24.3; dFosB act-2: 6.6

How did CN(C)C=Nc1ncc2c3ccccc3n(CCN(C)C)c2c1C#N do in these assays?
dFosB act-1: 33.5*; GRIN3A LBD mod: -0.9; UBC13 polyUb: -8.4; CR mimetic SO: 104.7; NALP1 inh: -10.4; dFosB act-2: -2.7

How did CSc1nc(N)nc(SCC(=O)c2ccccc2)c1C#N do in these assays?
dFosB act-1: -1.4; GRIN3A LBD mod: -14.0; UBC13 polyUb: 6.1; CR mimetic SO: 122.4; NALP1 inh: -6.8

Results for Cn1c(C(=O)Nc2ccc(Cl)cc2)cc2cc(Cl)ccc21 ?
dFosB act-1: 0.9; GRIN3A LBD mod: -1.4; UBC13 polyUb: 14.3; CR mimetic SO: 95.2; NALP1 inh: 12.7

What do the screens show for `Cc1ccc(C(=O)Nc2cccc(C(F)(F)F)c2)cc1NC(=O)c1ccno1`?
dFosB act-1: -6.2; GRIN3A LBD mod: -7.6; UBC13 polyUb: 4.5; CR mimetic SO: 103.2

What do the screens show for `COc1cc(S(=O)(=O)Nc2ccc(C)cc2)ccc1N=Cc1c(C)c(C#N)c(=O)n(C)c1O`?
dFosB act-1: 127.6*; GRIN3A LBD mod: 2.4; UBC13 polyUb: -8.1; CR mimetic SO: 97.3; NALP1 inh: 7.9; dFosB act-2: -2.5

Results for COc1ccc(/C=C(\NC(=O)c2ccc(OC)cc2)C(=O)N2CCCCC2)cc1 ?
dFosB act-1: -10.3; GRIN3A LBD mod: -0.7; UBC13 polyUb: -7.2; CR mimetic SO: 104.6; NALP1 inh: 2.7

What do the screens show for `O=C(Nc1ncc(Cc2ccccc2Cl)s1)c1ccc(-c2cccc([N+](=O)[O-])c2)o1`?
dFosB act-1: 21.7*; GRIN3A LBD mod: -2.0; UBC13 polyUb: -10.1; CR mimetic SO: 93.0; NALP1 inh: 13.8; dFosB act-2: 4.0

What do the screens show for `C=CCn1c(C)nnc1SCC(=O)Nc1ccc2c(c1)OCCO2`?
dFosB act-1: -7.1; GRIN3A LBD mod: 5.8; UBC13 polyUb: -17.7; CR mimetic SO: 103.8

Results for CCc1noc(C)c1C(=O)N(CC)c1nc2c(C)cccc2s1 ?
dFosB act-1: -11.0; GRIN3A LBD mod: -0.9; UBC13 polyUb: 4.2; CR mimetic SO: 94.5

What do the screens show for `COc1ccc(NC(=O)Cn2nnc(C(=O)Nc3ccc(F)c(Cl)c3)c2N)cc1OC`?
dFosB act-1: 22.9*; GRIN3A LBD mod: 77.5*; UBC13 polyUb: -7.1; CR mimetic SO: 89.8; NALP1 inh: 15.3; dFosB act-2: 2.9

What do the screens show for `O=C(COC(=O)/C=C/c1cc(Br)ccc1F)Nc1ccc2[nH]c(=O)[nH]c2c1`?
dFosB act-1: 41.2*; GRIN3A LBD mod: 10.1*; UBC13 polyUb: -7.7; CR mimetic SO: 104.4; dFosB act-2: 1.3

What do the screens show for `CC(Sc1nnc2c(n1)[nH]c1ccccc12)C(=O)NC1CCCCC1` (configuration not stated)?
dFosB act-1: 22.0*; GRIN3A LBD mod: -0.1; UBC13 polyUb: -21.3; CR mimetic SO: 103.8; NALP1 inh: -10.4; dFosB act-2: 1.9

Results for Cc1ccc(C)c(NC(=O)C(OC(=O)c2ccc(CO)cc2)c2ccccc2)c1 (configuration not stated) ?
dFosB act-1: 34.9*; GRIN3A LBD mod: 1.3; UBC13 polyUb: 2.1; dFosB act-2: 2.9

How did O=C1CCCc2ccccc2N1Cc1cccc(F)c1 do in these assays?
dFosB act-1: 0.2; GRIN3A LBD mod: -0.6; UBC13 polyUb: -4.2; CR mimetic SO: 95.0; NALP1 inh: 6.2

How did COC(=O)NC1CCC(CC2CCC(NC(=O)OC)CC2)CC1 (configuration not stated) do in these assays?
dFosB act-1: -2.0; GRIN3A LBD mod: 0.7; UBC13 polyUb: 2.8; CR mimetic SO: 111.3; NALP1 inh: -4.5

What do the screens show for `O=C(NCC1OCCc2ccccc21)c1ccc(NC(=O)c2ccc(Cl)cc2Cl)cc1` (configuration not stated)?
dFosB act-1: 45.1*; GRIN3A LBD mod: 17.6*; UBC13 polyUb: -1.5; CR mimetic SO: 115.9; NALP1 inh: 32.6; dFosB act-2: 5.4

What do the screens show for `CCCCC(=O)Nc1nnc(-c2ccco2)o1`?
dFosB act-1: -5.8; GRIN3A LBD mod: 0.3; UBC13 polyUb: -3.2; CR mimetic SO: 96.7; NALP1 inh: -18.5

Results for Cc1ccc(OCC(=O)Nc2cc(NC(=O)COc3ccc(C)cc3)cc(C(=O)O)c2)cc1 ?
dFosB act-1: -22.6; GRIN3A LBD mod: 0.5; UBC13 polyUb: -19.7; CR mimetic SO: 95.4; NALP1 inh: 10.9
